Test results from PubChem BioAssay (NCI).
This is part of a sample that, as a whole, favours compounds with a hit. Of some 83,000 tested, about 20% had one in any assay.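 A percent growth of 40 corresponds to 60% growth inhibition; 0 means no net growth; -100 means all cells died. Active threshold: below 10.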 Calls of active or inactive are those of the source.

Columns and labels:
Test in all cases: NCI-60 one-dose screen, 48 h (100 = growth as untreated, 0 = no growth, -100 = all killed)
Conditions in all cases: 10 µM unless noted
SR leukemia = test system: SR leukemia
RPMI-8226 leukemia = test system: RPMI-8226 leukemia
OVCAR-8 ovarian = test system: OVCAR-8 ovarian
OVCAR-5 ovarian = test system: OVCAR-5 ovarian
OVCAR-4 ovarian = test system: OVCAR-4 ovarian
SK-OV-3 ovarian = test system: SK-OV-3 ovarian
IGROV1 ovarian = test system: IGROV1 ovarian
OVCAR-3 ovarian = test system: OVCAR-3 ovarian
HS 578T breast = test system: HS 578T breast
NCI/ADR-RES ovarian = test system: NCI/ADR-RES ovarian
T-47D breast = test system: T-47D breast
BT-549 breast = test system: BT-549 breast
MDA-MB-435 melanoma = test system: MDA-MB-435 melanoma
SW-620 colon = test system: SW-620 colon
HCC-2998 colon = test system: HCC-2998 colon
KM12 colon = test system: KM12 colon
HCT-116 colon = test system: HCT-116 colon
MCF7 breast = test system: MCF7 breast

Measured: growth

COc1ccc(-c2nc3sc(-c4cc(OC)c(OC)c(OC)c4)nn3c2/C=C2/C(=O)Nc3ccc(F)cc32)cc1
inactive: SR leukemia 18.6% | RPMI-8226 leukemia 13.3% | OVCAR-8 ovarian 21.9% | HS 578T breast 30.3% | NCI/ADR-RES ovarian 37.6% | BT-549 breast 41.5% | KM12 colon 13.7%
active: OVCAR-5 ovarian 3.01% | OVCAR-4 ovarian -32.4% | SK-OV-3 ovarian 6.67% | IGROV1 ovarian -39.3% | OVCAR-3 ovarian -60.9% | T-47D breast -24.9% | MDA-MB-435 melanoma -28.6% | SW-620 colon 0.989% | HCC-2998 colon -55%

COC(=O)c1cccc2c1N(C)c1c(cccc1C(=O)OC)CC2
inactive: SR leukemia 114% | RPMI-8226 leukemia 90.5% | OVCAR-8 ovarian 113% | OVCAR-5 ovarian 98.7% | OVCAR-4 ovarian 112% | SK-OV-3 ovarian 110% | IGROV1 ovarian 108% | OVCAR-3 ovarian 102% | HS 578T breast 89.7% | NCI/ADR-RES ovarian 95.6% | T-47D breast 95.6% | BT-549 breast 112% | MDA-MB-435 melanoma 101% | SW-620 colon 105% | HCT-116 colon 104% | HCC-2998 colon 97.4%

CN(CCCCCl)P(=O)(OCc1ccc([N+](=O)[O-])o1)C(F)(F)C[C@H](NC(=O)CNC(=O)c1ccc(N=[N+]=[N-])cc1)C(=O)NCCc1ccc(O)cc1 (stereo not given in full)
inactive: RPMI-8226 leukemia 87.3% | OVCAR-8 ovarian 107% | OVCAR-5 ovarian 123% | OVCAR-4 ovarian 95.2% | SK-OV-3 ovarian 113% | IGROV1 ovarian 84.3% | OVCAR-3 ovarian 109% | HS 578T breast 84.4% | NCI/ADR-RES ovarian 103% | T-47D breast 90.5% | BT-549 breast 79% | MDA-MB-435 melanoma 41.5% | SW-620 colon 37.6% | HCT-116 colon 78.4% | HCC-2998 colon 98.4% | KM12 colon 91.1%
active: SR leukemia 9.22%

COc1ccc(CCNC2=CC(=O)CCC2)cc1OC
inactive: SR leukemia 85.9% | RPMI-8226 leukemia 107% | OVCAR-8 ovarian 106% | OVCAR-5 ovarian 105% | OVCAR-4 ovarian 115% | SK-OV-3 ovarian 105% | IGROV1 ovarian 113% | OVCAR-3 ovarian 105% | HS 578T breast 94.6% | NCI/ADR-RES ovarian 102% | T-47D breast 100% | BT-549 breast 103% | MDA-MB-435 melanoma 110% | SW-620 colon 101% | MCF7 breast 105% | HCC-2998 colon 106% | KM12 colon 99%

COc1ccc(-c2nc(SCCC(C)C)nc(Nc3ccc(F)c(Cl)c3)c2C#N)cc1
inactive: SR leukemia 57.3% | RPMI-8226 leukemia 95.5% | OVCAR-8 ovarian 65.8% | OVCAR-5 ovarian 102% | SK-OV-3 ovarian 96% | IGROV1 ovarian 60.3% | OVCAR-3 ovarian 57.3% | HS 578T breast 65% | NCI/ADR-RES ovarian 81.4% | T-47D breast 72.4% | BT-549 breast 97.1% | MDA-MB-435 melanoma 79.1% | MCF7 breast 69.1% | HCT-116 colon 68.3% | HCC-2998 colon 102%
active: OVCAR-4 ovarian -43.1%

C=C[C@@H]1C[C@H](O)Cc2cc(F)ccc2N1
inactive: SR leukemia 73.6% | RPMI-8226 leukemia 73.2% | OVCAR-8 ovarian 102% | OVCAR-5 ovarian 95.7% | OVCAR-4 ovarian 101% | SK-OV-3 ovarian 104% | IGROV1 ovarian 131% | OVCAR-3 ovarian 102% | HS 578T breast 90.6% | NCI/ADR-RES ovarian 105% | T-47D breast 108% | BT-549 breast 96.9% | MDA-MB-435 melanoma 93.8% | SW-620 colon 98.7% | HCT-116 colon 103% | HCC-2998 colon 96.2% | KM12 colon 100%

O=[N+]([O-])c1ccc(Sc2ncccn2)c([N+](=O)[O-])c1
active: SR leukemia -20.3% | RPMI-8226 leukemia -29.3% | IGROV1 ovarian -9.02% | OVCAR-3 ovarian 7.76% | BT-549 breast -16.3%
inactive: OVCAR-8 ovarian 65.8% | OVCAR-5 ovarian 81.1% | OVCAR-4 ovarian 51.8% | SK-OV-3 ovarian 95.2% | HS 578T breast 88.6% | NCI/ADR-RES ovarian 53.8% | T-47D breast 41.1% | MDA-MB-435 melanoma 69.2% | MCF7 breast 34.4% | HCT-116 colon 37.5% | HCC-2998 colon 66.2% | KM12 colon 55.9%

COc1cccc(CC(C)=C(c2ccc(OCCN3CCCCC3)cc2)c2ccc(OCCN3CCCCC3)cc2)c1
inactive: OVCAR-5 ovarian 24% | SK-OV-3 ovarian 76.9% | BT-549 breast 44.6%
active: SR leukemia -41.2% | RPMI-8226 leukemia -45.8% | OVCAR-8 ovarian -50.3% | OVCAR-4 ovarian -49% | IGROV1 ovarian -10.5% | OVCAR-3 ovarian -40.7% | HS 578T breast -50% | NCI/ADR-RES ovarian -13.3% | T-47D breast -42.4% | MDA-MB-435 melanoma -96.6% | SW-620 colon -71.2% | HCT-116 colon -64.7% | HCC-2998 colon -68.8% | KM12 colon -30.9%

Nc1nc(Nc2cc(Cl)cc(Cl)c2)nn1S(=O)(=O)c1ccc2ccccc2c1
inactive: SR leukemia 46.3% | RPMI-8226 leukemia 66.5% | OVCAR-8 ovarian 40.6% | OVCAR-5 ovarian 68.3% | OVCAR-4 ovarian 72.5% | SK-OV-3 ovarian 59.5% | IGROV1 ovarian 20.3% | OVCAR-3 ovarian 60.1% | HS 578T breast 40.5% | NCI/ADR-RES ovarian 37.1% | T-47D breast 46% | BT-549 breast 90.7% | MDA-MB-435 melanoma 77.5% | MCF7 breast 32.8% | HCT-116 colon 33.5% | HCC-2998 colon 68.3% | KM12 colon 21.9%
